C diff growth: C. difficile growth inhibitors, primary screen, HTS; AID 1259249, 2017; growth activity, negative = inhibition, % at 16 µg/mL (by protocol); 86,000 tested, 0.25% active; Clostridium difficile clinical isolate growth, OD600, 24 h; hits give low values;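 active means mean growth activity at or below -80% and every replicate also at or below -80%; inconclusive means mean at or below -80% but some replicate above -80%; inactive means mean growth activity above -80%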;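 further: 0% = DMSO wells and -100% = levofloxacin 16 µg/mL wells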
Pf Dd2 growth: P. falciparum Dd2 growth inhibitors, primary screen, SYBR Green fluorescence, single dose replicates; AID 1159554, 2015; 72 h; hits give low values; activity change, % at 10 µM; 94,000 tested, 2.3% active; in the data active means activity change below about -80%; inconclusive means no clear call, values can overlap the other calls
T cruzi growth-1: T. cruzi intracellular proliferation inhibitors, primary screen, cell-based, beta-gal Tulahuen parasites, NIH3T3 host, luminescence; T. cruzi beta-gal in NIH3T3, GalScreen luminescence, 90 h; inhibition, % at 8.34 µM; 77,000 tested, 5.9% active; AID 624255, 2012;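 active means mean inhibition above about 93%, with at least 55% of replicates each passing it, limit read from the data, passing the limit was not always enough; inconclusive means only one of those two conditions holds; inactive means neither condition holds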
T cruzi growth-2: T. cruzi intracellular proliferation inhibitors, confirmation, cell-based, NIH3T3 host, beta-gal parasite, luminescence, cherry-pick; shares compounds with T cruzi growth-1; T. cruzi beta-gal in NIH3T3, GalScreen luminescence, 90 h; inhibition, % at 8.35 µM; 5,600 tested, 72% active; AID 651739, 2012;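 active means mean replicate inhibition above about 95% and at least 55% of replicates individually reaching it, limit read from the data; inconclusive means only one of the two criteria is met; inactive means neither criterion is met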
T cruzi growth-3: inhibitors of intracellular T. cruzi replication, confirmation, NIH3T3 host cells, beta-gal parasites, cherry-pick, set 2; AID 651740, 2012; 5,600 tested, 21% active; inhibition, % at 2.09 µM; T. cruzi beta-gal in NIH3T3, GalScreen luminescence, 90 h; shares compounds with T cruzi growth-1;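 active means mean inhibition above about 95%, with at least 55% of replicates also reaching it, limit read from the data; inconclusive means meets just one of the two conditions; inactive means meets neither condition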;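 further: plate controls were neutral control median for no effect and positive control median for full effect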
NIH3T3 tox: cytotoxicity in mouse NIH/3T3 fibroblasts, confirmation, cytotoxicity control for T. cruzi proliferation inhibitor project, cell-based, cherry-pick, single point | AID 651742, 2012 | 5,600 tested, 14% active | NIH/3T3 viability, CellTiter-Glo ATP luminescence, 90 h | cytotoxicity (signal decrease), % at 8.35 µM | shares compounds with T cruzi growth-1;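 active means mean signal decrease across replicates above about 35% based on untreated-well scatter, with enough replicates individually passing, limit read from the data; inconclusive means no rule stated though some were filed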;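 further: 0% = median of neutral control wells and 100% = median of positive control wells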
3T3 cytotox 2: NIH/3T3 fibroblast cytotoxicity, confirmation, cytotoxicity control, cell-based, cherry-pick, single point, set 2; NIH/3T3 viability, CellTiter-Glo ATP luminescence, 90 h; inhibition, % at 24.9 µM; shares compounds with T cruzi growth-1; AID 651744, 2012; 5,600 tested, 56% active;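 active means mean loss of cell viability signal at or above a set limit, and enough replicates individually reaching it; inconclusive means meets only the mean limit or only the replicate share; inactive means meets neither condition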;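 further: 0% = median of neutral control wells and 100% = median of positive control wells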
An asterisk follows results filed as active; ? = inconclusive; nt = no result given. A selection: hits, their analogues and other compounds. The true share with any hit is near 6.7%.

SMILES | C diff growth | Pf Dd2 growth | T cruzi growth-1 | T cruzi growth-2 | T cruzi growth-3 | NIH3T3 tox | 3T3 cytotox 2
C[C@H](CO)N1C[C@H](C)[C@@H](CN(C)Cc2ccccc2)Oc2ccc(NC(=O)Nc3cccc4ccccc34)cc2CC1=O | 5.3 | -73.6 | 69.5 | nt | nt | nt | nt
CC(=O)N[C@H]1CC[C@@H](CC(=O)NCc2ccc(Cl)cc2)O[C@H]1CO | 8.9 | -2.9 | -52.2 | nt | nt | nt | nt
CC(C)CC#Cc1ccc2c(c1)O[C@H](CN(C)C(=O)c1cccc(F)c1)[C@@H](C)CN([C@H](C)CO)S2(=O)=O | 5.5 | -41.1 | 120.0* | 108.8* | 83.6 | 3.9 | 105.1*
C[C@H]1CN([C@@H](C)CO)S(=O)(=O)c2ccc(Br)cc2O[C@@H]1CN(C)C(=O)C1CCCCC1 | 11.8 | -50.6 | 102.6* | 31.5 | -14.5 | -12.2 | 41.7*
CC(C)NC(=O)N(C)C[C@H]1Oc2c(NC(=O)C3CC3)cccc2C(=O)N([C@H](C)CO)C[C@H]1C | -1.9 | -1.0 | 96.6* | 59.1 | -9.7 | -3.4 | -20.9
COc1cccc(S(=O)(=O)N(C)C[C@H]2Oc3cc(C#CCN(C)C)ccc3S(=O)(=O)N([C@H](C)CO)C[C@@H]2C)c1 | -2.9 | -66.7 | 93.4 | nt | nt | nt | nt
CO[C@@H]1CN(C)C(=O)c2cc(NS(=O)(=O)CC(F)(F)F)ccc2OC[C@@H](C)N(Cc2nccs2)C[C@H]1C | nt | 16.0 | -56.7 | nt | nt | nt | nt
C[C@@H]1CN([C@@H](C)CO)S(=O)(=O)c2ccc(-c3ccccc3F)cc2O[C@@H]1CN(C)Cc1cncnc1 | -9.6 | 4.6 | 64.3 | nt | nt | nt | nt
COc1ccc(C#Cc2cnc3c(c2)C(=O)N([C@@H](C)CO)C[C@H](C)[C@H](CN(C)C(C)=O)O3)cc1 | 0.0 | -0.6 | 88.5 | nt | nt | nt | nt
CCCNC(=O)N1[C@@H](C#N)[C@H](c2ccc(C#Cc3ccc(F)cc3)cc2)[C@@H]1CO | -28.3 | -30.4 | 102.6* | 105.4* | 47.4 | 7.9 | 40.0*
C[C@H](CO)N1C[C@H](C)[C@@H](CN(C)C(=O)Nc2ccc(C(F)(F)F)cc2)Oc2ccc(NC(=O)Nc3cccc4ccccc34)cc2C1=O | -4.3 | -17.6 | 49.7 | nt | nt | nt | nt
CC(=O)N(C)C[C@@H]1Oc2cc(-c3cncnc3)ccc2S(=O)(=O)N([C@H](C)CO)C[C@H]1C | -0.9 | 47.6 | -47.5 | nt | nt | nt | nt
COc1ccc(-c2cnc3c(c2)C(=O)N([C@@H](C)CO)C[C@@H](C)[C@@H](CN(C)C(=O)C2CC2)O3)cc1 | -0.5 | -7.4 | -178.9 | nt | nt | nt | nt
C[C@H](CO)N1C[C@H](C)[C@H](CN(C)C(=O)Nc2ccc3c(c2)OCO3)OCCCC[C@H](C)Oc2ccc(NC(=O)Nc3ccccc3)cc2C1=O | -6.1 | 8.8 | 113.7* | 111.8* | 55.4 | -15.5 | -20.3
C[C@H]1CCCCO[C@@H](CN(C)C(=O)Nc2ccc(F)cc2)[C@@H](C)CN([C@@H](C)CO)C(=O)c2cc(NS(=O)(=O)c3cccs3)ccc2O1 | 3.2 | -57.4 | 47.4 | nt | nt | nt | nt
COc1ccc(S(=O)(=O)Nc2ccc3c(c2)C(=O)N([C@@H](C)CO)C[C@@H](C)[C@H](CN(C)S(=O)(=O)c2ccc(Cl)cc2)OCCCC[C@H](C)O3)cc1 | 0.9 | -63.7 | 99.7* | 108.3* | 89.7 | -0.8 | 2.8
CO[C@@H]1CN(C)C(=O)c2ccc(NS(=O)(=O)c3ccccc3)cc2OC[C@H](C)N(Cc2cccnc2)C[C@@H]1C | 1.5 | -49.8 | 12.5 | nt | nt | nt | nt
C[C@H](CO)N1C[C@H](C)[C@H](CN(C)Cc2ccc(F)cc2)Oc2cc(C#CCN(C)C)ccc2S1(=O)=O | -1.2 | -71.6 | 28.1 | nt | nt | nt | nt
C[C@@H]1CN([C@H](C)CO)C(=O)c2cc(NC(=O)C3CCCCC3)ccc2O[C@@H](C)CCCCO[C@H]1CN(C)Cc1ccc(C(=O)O)cc1 | -2.6 | 14.8 | -13.7 | nt | nt | nt | nt
Cc1ccc(-c2cnc3c(c2)C(=O)N([C@H](C)CO)C[C@@H](C)[C@@H](CN(C)CC2CCCC2)O3)cc1 | 6.6 | -38.5 | 77.9 | nt | nt | nt | nt

Source: PubChem
